# Measurements: publication PMC12136788
# The full ranking holds about 5,800 sequences; the median of “enrichment r” is about 0.68, and the highest 2% start at about 11. Not all results are given here.
# T1: UNK ZnF1-6 (called full-length) (human, UniProt Q9C0B0 30-357)
# T1 sequence: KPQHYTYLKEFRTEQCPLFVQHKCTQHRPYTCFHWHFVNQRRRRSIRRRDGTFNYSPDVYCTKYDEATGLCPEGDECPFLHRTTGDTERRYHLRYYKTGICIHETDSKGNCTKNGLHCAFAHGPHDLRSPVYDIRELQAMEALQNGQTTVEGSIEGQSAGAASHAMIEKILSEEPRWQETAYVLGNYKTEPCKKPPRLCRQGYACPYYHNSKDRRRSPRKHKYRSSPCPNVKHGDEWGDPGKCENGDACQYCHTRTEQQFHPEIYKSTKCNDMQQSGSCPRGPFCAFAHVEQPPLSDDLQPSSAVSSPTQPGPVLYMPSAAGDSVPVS
# B1: chr17:82078764:82078865:-|3pUTR|ENSG00000169710|msi1_unk|FALSE|overlapping (ssRNA)
# RNA: GGGAGUUCUACAGUCCGACGAUCCCGUGGGGUCUGCGCUUGGUCUUUCUGUGCUUGGAUUUGCAUAUUUAUUGCAUUGCUGGUAGAGACCCCCAGGCCUGUCCACCCUGCCAAGACUCCUCAGGCAGCGUGUGGGUCCCGCACCAACAGAGGAUUGAGCAUCA
# B2: ENSG00000136451:be:win_1451|CDS_3pUTR|ENSG00000136451|bound_else_gene|NA|bound_elsewhere_windowed (ssRNA)
# RNA: GGGAGUUCUACAGUCCGACGAUCCUCCAAUGAAUCUACCCACACCUAUGACAUUAGCCGCCCCUCUCAAUAUAGCAAUGAGACCUGUAGAGAGCAUGCCUUUCUUGCCCCAAGCUUUGCCUACAUCACCGCCUUGGUAAACAGCAACAGAGGAUUGAGCAUCA
# B3: chr5:173316791:173316892:-|3pUTR|ENSG00000113739|msi1|FALSE|unique (ssRNA)
# RNA: GGGAGUUCUACAGUCCGACGAUCGGAAACCUUAUACCCAGAGGAAAAUACACACCUGGGGAGUACAUUUGACAAAUUUCCCUUAGGAUUUCGUUAUCUCACCUUGACCCUCAGCCAAGAUUGGUAAAGCUGCGUCCUGGCGAUCAACAGAGGAUUGAGCAUCA
# B4: ENSG00000064393:stop:overlap|stop_codon|ENSG00000064393|stop_codon|NA|stop_codon (ssRNA)
# RNA: GGGAGUUCUACAGUCCGACGAUCUCUCCCUGGAGAGUGGUUUUCCUGCUUUUCUGCUGCUAGAAAUGUUGCUGUAUGGGAGCUAGUACAAUAGAAAGUGCCCAGUGACUGCAGGCGACCCUUACCGAGGAUUUUAUUCAAGUACAACAGAGGAUUGAGCAUCA
# B5: ENSG00000198589:be:win_4201|CDS|ENSG00000198589|bound_else_gene|NA|bound_elsewhere_windowed (ssRNA)
# RNA: GGGAGUUCUACAGUCCGACGAUCGAAGCCUCUGUGACAUUUUUGCAGAGGCUAAUUAGCCUUGUGGAUGUGCUUAUAUUUGCAAGUUCUCUUGGCUUUACUGAAAUUGAAGCUGAAAAAAGUAUGUCAUCUGGAGGAAUUUUGCAACAGAGGAUUGAGCAUCA
# B6: chr9:37126384:37126485:+|CDS|ENSG00000147905|unk|total|mutant (ssRNA)
# RNA: GGGAGUUCUACAGUCCGACGAUCUAUCGAGAUGAGUCAUCCCGUGAACUGAGUGUUGACCGUGAGGUGGAAUUUCAACUCUACCGCCAAAUUCAUUAUGCCCAAGAUCUUGAUGAUGUCAUCAGGGAGGAAGAGCAUGAAGAACAACAGAGGAUUGAGCAUCA
# B7: chr15:52550718:52550819:-|3pUTR|ENSG00000128989|msi1|total|mutant (ssRNA)
# RNA: GGGAGUUCUACAGUCCGACGAUCUUUAUAUAAACUUUUUAAAUGCCGAAACUUUUUACUUCCACACUCAGUUUUGGAGACCCCCGAAUAAAAGGCUUCAAUACUCUGCAUUCCAUGCCCUCUGCCACCUGCUUUUUUUUCCCCCAACAGAGGAUUGAGCAUCA
# B8: ENSG00000066084:stop:overlap|stop_codon|ENSG00000066084|stop_codon|NA|stop_codon (ssRNA)
# RNA: GGGAGUUCUACAGUCCGACGAUCACUGGCAGCCACACAUCUCACCUGCUGGGACAGAACCGGCAUACAUUGAGGGGAAACAAUAGUAAAUGUCUUAGACUUUAAGAAGGAUGCUGGGCUGUGGCACGGCAUGUUUGCGAAUGUCAACAGAGGAUUGAGCAUCA
# B9: chrX:150470157:150470258:+|CDS|ENSG00000013619|unk|FALSE|unique (ssRNA)
# RNA: GGGAGUUCUACAGUCCGACGAUCUCCAAAUGAGCUAGAUCUUGAGAAGAUACUGGGGACGAAGCCAGAAGAGCCACUGGUUUUAGAUCAUCCCCAGGCAACCCUAAGCACAACUCCCAAGCCUUCGGUUCAGAUGUCACACUUCAACAGAGGAUUGAGCAUCA
# B10: chr8:102207567:102207681:-|3pUTR|ENSG00000048392|unk|total|mutant (ssRNA)
# RNA: GGGAGUUCUACAGUCCGACGAUCUAUUAAUUGCAAUGAUGUUGUAAUAAAAUACUCUCAUUUCCUUAAAAUAAUUGUGAUUCCCGGUCCCCGGAUCCCGAAUCCGAUCUUUGUAUUUUUAAUGCUCCGGGGAAGAAUAUAAGUCAACAGAGGAUUGAGCAUCA
# B11: ENSG00000142634:stop:overlap|stop_codon|ENSG00000142634|stop_codon|NA|stop_codon (ssRNA)
# RNA: GGGAGUUCUACAGUCCGACGAUCAGGCGGAGGAGAUGAAGCAGCGGAAAGCGGCCUUCAAGGAGCUGCAGUCCACCUUUAAGUAGCGGGGGCUGCAGCCGACCGCCCUGCUCCGGCCCCAGUGUGGUGGGCGAGGGUGGCGCACAACAGAGGAUUGAGCAUCA
# B12: ENSG00000100154:stop:overlap|stop_codon|ENSG00000100154|stop_codon|NA|stop_codon (ssRNA)
# RNA: GGGAGUUCUACAGUCCGACGAUCAGCCAGUGAAGGCAGGUGACACUUACCUCCACCAGGUGAUGCAGGCUGUGGUGAUAAACUAGAGUGUGAAGAGCUCAGAGUGCAGCCUCUGGCCUUGCCACUCACAAGCUGUAGGACACUCAACAGAGGAUUGAGCAUCA
# B13: chr18:33333173:33333394:-|CDS|ENSG00000166960|control|control|control (ssRNA)
# RNA: GGGAGUUCUACAGUCCGACGAUCACAUUUUGAAAAACAAAAGACAGAGUUAGAAGAAGCAAAUGCAAAGAUUCAAGCAGACAUAGACUACAUGAAUGAACAUGGCCCUCUACUGGACUCUAAGCAGAAUCAGGAACUUCAAGACAACAGAGGAUUGAGCAUCA
# B14: chr3:142163631:142163732:-|3pUTR|ENSG00000175066|unk|total|mutant (ssRNA)
# RNA: GGGAGUUCUACAGUCCGACGAUCCCCAAAGUGCUGGGAUUGCAGCCGUGAACCACUGCACCCAGCCAAUGGGUGUAAUUUCACCGGAAAUAAUUCUUUUUGUCAGAAUGUACUGAAUUGUAAUAUUAAUACCUGAAAAUUUGUCAACAGAGGAUUGAGCAUCA
# B15: ENSG00000101596:stop:overlap|stop_codon|ENSG00000101596|stop_codon|NA|stop_codon (ssRNA)
# RNA: GGGAGUUCUACAGUCCGACGAUCUUAGUUGUAAUAAAAUAAAAGAUAAUGACAAAGAAGAUGGCUGCUUCUAUUUCAGGUUAUAGUUGAAGUCCUGCCUAAUCAACCUGUGAAGUUAGUACCUAAAAUUAAACCACCUACACCCAACAGAGGAUUGAGCAUCA
# B16: chr20:18487131:18487232:-|3pUTR|ENSG00000089050|msi1|FALSE|unique (ssRNA)
# RNA: GGGAGUUCUACAGUCCGACGAUCAAAUAUAGUAACCAGUAACCACAGCUAGCUGUAAAAUUGAAAAUUCAGUUCAGUCAAACUAGCCAUAUUUCAAGUGCUCAACAGCCACUGGUGGCUAUUGGUUACCUUACUGACCAGCCACAACAGAGGAUUGAGCAUCA
# B17: chr9:34635388:34635489:-|3pUTR|ENSG00000147955|msi1|total|mutant (ssRNA)
# RNA: GGGAGUUCUACAGUCCGACGAUCGGGAUAUCCAUGCUUAUGUAUCCAAACACAGAGACCCAUGGGAACAAAUGAGACACAUACCGAUACUGAGACCUGUGUGUACAGCCGGACCAUGCACUCACACCCAUCUGGAGAGGGAGCCAACAGAGGAUUGAGCAUCA
# B18: chr1:16124655:16124788:-|3pUTR|ENSG00000142627|msi1|total|mutant (ssRNA)
# RNA: GGGAGUUCUACAGUCCGACGAUCAGACUGUGAACUUGACUGGGUGAGACCCAAAGCGGUCCCUGUCCCUCCCGUGCCUUCUUCCGACCCUCGGGCCCCAUCCUCAUCCCUGACUGGCCAAACCCUUGCUUUCCUGGGCCUUUGCAACAGAGGAUUGAGCAUCA
# B19: ENSG00000070961:be:win_2401|CDS|ENSG00000070961|bound_else_gene|NA|bound_elsewhere_windowed (ssRNA)
# RNA: GGGAGUUCUACAGUCCGACGAUCGAUGGCCCAGCACUAAAGAAAGCAGAUGUUGGAUUUGCAAUGGGUAUUGCUGGAACUGAUGUAGCUAAAGAAGCAUCCGAUAUUAUUCUCACAGAUGACAACUUUACAAGCAUUGUUAAACAACAGAGGAUUGAGCAUCA
# B20: chr1:6592219:6592320:-|3pUTR|ENSG00000162413|unk|total|mutant (ssRNA)
# RNA: GGGAGUUCUACAGUCCGACGAUCCCCAAAGCCGCCUUGGCUUGAGUUUUUGUCCUUGCCUCCUUUUCCGAGAAGAGGGCAUUCCGACUGCAUUUUCCUGGUUAAAGAAGGUUAAAGCAAAUGUUUAUUGCCUUUUCCCGUGAACAACAGAGGAUUGAGCAUCA
# B21: ENSG00000168297:stop:overlap|stop_codon|ENSG00000168297|stop_codon|NA|stop_codon (ssRNA)
# RNA: GGGAGUUCUACAGUCCGACGAUCCUGGGGCCAGCUCACCUCUCACGUCCCCGUCAUCGCCAACUCCACCCUCUACAUCAGGUUAGUGAUGGAGUAAAGUGACAUGCCACCUUCCUGUCCGCCAACAGGAGGAGCGGGCUGUGCCAACAGAGGAUUGAGCAUCA
# B22: chr22:40826605:40826706:-|CDS|ENSG00000100380|unk|total|mutant (ssRNA)
# RNA: GGGAGUUCUACAGUCCGACGAUCCACCAAAUUACAGGUCUAAAUAAGAGAUGGAAUUCCGGAUAAUAAACUUACUGACCCAGCCGGACACUUUUUAAAUACUAAUGAACCCUUUCUUUUCAGGAUCCAGAAGUUAUGGUGGCUCAACAGAGGAUUGAGCAUCA
# Target: T1, UNK ZnF1-6 (called full-length)
# Experiment: nsRBNS (natural sequence RNA bind-n-seq); RBNS binding buffer (assumed for nsRBNS): 25 mM Tris pH 7.5, 150 mM KCl, 3 mM MgCl2, 0.01% Triton X-100, 500 ug/ml BSA, 20 U/ml SUPERase-In, 4 C; UNK is unkempt and MSI1 is Musashi-1; names of the RNAs are library labels; protein concentration not given here; high values mean tight binding
row,Binder,binding signal [enrichment R]
1,B1,0.749
2,B2,1.48
3,B3,0.601
4,B4,0.569
5,B5,0.355
6,B6,0.413
7,B7,1.03
8,B8,1.59
9,B9,0.539
10,B10,0.334
11,B11,1.43
12,B12,0.552
13,B13,0.467
14,B14,0.381
15,B15,1.46
16,B16,0.375
17,B17,0.886
18,B18,1.06
19,B19,0.531
20,B20,0.414
21,B21,1.05
22,B22,0.405
